The values below come from the supplement of paper PMC10127200.

SMILES strings stand for the structures. Counter-ions that a name gives are not always drawn.

For the test, the system named is OVCAR4. The test is described as follows: Euclidean distance of Cell Painting phenotypic profile (signed KS, 77 features) to DMSO centroid (dimensionless distance); 5 or 10 uM (library dependent); higher = stronger phenotypic change vs DMSO (phenoactivity). Particulars: 48 h. An outline of the steps: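 Five cancer lines and a healthy fibroblast line received library compounds at 10 or 5 uM (library-dependent, 0.1% DMSO final) for 48 h. Stained cells were imaged confocally at 20X (9 fields/well). Harmony extracted 77 features, each scored as a signed Kolmogorov-Smirnov statistic against same-plate vehicle wells. Profiles were plate-position corrected, correlation-weighted and replicate-averaged at the top dose. Phenoactivity is the Euclidean distance from each profile to the median vehicle profile.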
The molecule `Nc1ccc(C(=O)O)c(O)c1` [4-Aminosalicylic acid] returned an Euclidean distance of 0.799.

Consider `Cc1cc(C)nc(NS(=O)(=O)c2ccc(N)cc2)n1` [Sulfamethazine Sodium Salt], for which the Euclidean distance is 1.38.

Molecule `Cc1ccc(C(C)C)c(O)c1` [Thymol] returned an Euclidean distance of 1.46.

Molecule `NC(=O)c1cccc(-c2cccc(OC(=O)NC3CCCCC3)c2)c1` gave an Euclidean distance of 1.17.

In turn, `O=S(=O)(c1ccccc1)c1cnc2c(N3CCNCC3)cccc2c1` had an Euclidean distance of 0.986.

Take `COc1cc(C(=O)O)ccc1NC(=O)[C@@H]1N[C@@H](CC(C)(C)C)[C@](C#N)(c2ccc(Cl)cc2F)[C@H]1c1cccc(Cl)c1F` [Idasanutlin (RG-7388)]: the Euclidean distance is 1.59.

With `O=c1cc(-c2ccccc2)oc2cc(O)cc(O)c12` [Chrysin], the Euclidean distance was determined as 1.37.

In turn, `C[C@@H](O[C@H]1OCCN(Cc2n[nH]c(=O)[nH]2)[C@H]1c1ccc(F)cc1)c1cc(C(F)(F)F)cc(C(F)(F)F)c1` [Aprepitant] yielded an Euclidean distance of 1.3.

In the case of `c1cnc2cc3c(cc2n1)[C@@H]1CNC[C@H]3C1` [Varenicline Tartrate], the Euclidean distance was 1.05.

`Oc1c(Cl)cc(Cl)cc1Sc1cc(Cl)cc(Cl)c1O` [Bithionol] returned an Euclidean distance of 1.23.

On to `C[N+](C)(C)CCOC(N)=O` [Carbachol], for which the Euclidean distance turned out to be 1.56.

Regarding `Nc1ncnc2c1c(-c1cnc3[nH]ccc3c1)nn2C1CCCC1`, the Euclidean distance is 3.29.

Regarding `NC(=O)NCCC[C@H](N)C(=O)O` [L-Citrulline], the Euclidean distance is 0.761.

In the case of `CN(C)CCCN1c2ccccc2CCc2ccccc21` [Imipramine HCl], the Euclidean distance amounted to 1.33.

Take `CCn1c(=O)c2c(nc(/C=C/c3ccc(OC)c(OC)c3)n2C)n(CC)c1=O` [Istradefylline]: the Euclidean distance amounted to 1.44.
